FMDV antiviral: High Throughput Screening for Foot and Mouth Disease Virus Antivirals; FMDV antiviral cell-based qHTS; Potency, µM (doses to about 57.9 µM), for inactives: at the top dose activity change, negative = inhibition, hits mostly inhibitors; 1.2% of 410,000 active; AID 1159524, 2015; calls by dose curve; tested in HEK293T cells; also: read-out not given here; potency is read from the fitted curve at half-maximal effect; nearly all actives have a fitted effect of over 45% in size
Vaccinia mCherry: qHTS for Stage-Specific Inhibitors of Vaccinia Orthopoxvirus: mCherry Reporter Primary qHTS; AID 720579, 2013; Vaccinia virus mCherry reporter infection, fluorescence; 0.63% of 310,000 active; Potency, µM (doses to about 36.5 µM), for the others: top-dose activity change, negative = inhibition, actives largely listed as inhibitors; calls by dose curve; tested in A549 cells; also: potency is read from the fitted curve at half-maximal effect; nearly all actives have a fitted effect of over 35% in size
VACV Venus inh: qHTS for Stage-Specific Inhibitors of Vaccinia Orthopoxvirus: Venus Reporter Primary qHTS; Vaccinia virus Venus reporter expression, fluorescence; Potency, µM (doses to about 36.5 µM), for the others: at the highest dose activity change, negative = inhibition, hits mostly inhibitors; 0.46% of 330,000 active; AID 720580, 2013; calls by dose curve; tested in A549 cells; also: potency is read from the fitted curve at half-maximal effect; nearly all actives have a fitted effect of over 30% in size
MARV entry inh: qHTS for inhibitors of binding or entry into cells for Marburg Virus; Marburg virus pseudotyped entry inhibition, cell reporter; Potency, µM (highest dose often 37.8 µM), inactives show top-dose activity change, negative = inhibition, most hits filed as inhibitors; 1.8% of 300,000 active; calls by dose curve; tested in HEK293 cells; also: potency is read from the fitted curve at half-maximal effect
HCMV inh: qHTS Assay for inhibitors of the human cytomegalovirus (HCMV) | HFF cells, HCMV-luciferase reporter, 72 h; stronger effect = lower value | activity change, negative = inhibition, % at 57.5 µM | AID 1259415, 2018 | 4.5% of 410,000 active; in the data active = activity change below about -60%; inconclusive = no clear call, values can overlap the other calls; inactive = above about -39%
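Inhibition of viral replication was scored as loss of reporter luminescence in HFFs infected with HCMV-luciferase (MOI 1 PFU/cell) for 72 h; compounds tested at 2 doses, normalized to buffer and Salinomycin controls.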
LASV entry inh: qHTS for Inhibitors of binding or entry into cells for Lassa Virus | Potency, µM (doses to about 37.9 µM), inactives show top-dose activity change, negative = inhibition, most hits filed as inhibitors | Lassa virus pseudotype entry inhibition, cell reporter | 1.2% of 300,000 active; calls by dose curve; tested in HEK293 cells; also: potency is read from the fitted curve at half-maximal effect; nearly all actives have a fitted effect of over 50% in size
An asterisk follows results filed as active; [ ] = remark or other dose. Most compounds without a hit are left out; they make up all but 6.5% or so of the library. % is scaled to controls: 0 for no effect and ±100 for the full control effect.

`CCN(CC)CCCNC(=O)c1ccc2c(c1)N(Cc1c(F)cccc1Cl)C(=O)c1ccccc1S2` gave FMDV antiviral -15%, Vaccinia mCherry -5%, VACV Venus inh inconclusive, MARV entry inh 6.3µM*, HCMV inh -98* and LASV entry inh inconclusive.
`O=C(O)C1CCCN(S(=O)(=O)c2ccc(Br)s2)C1` (stereo not given) gave FMDV antiviral -10%, Vaccinia mCherry inactive, VACV Venus inh -1%, MARV entry inh 15%, HCMV inh -62* and LASV entry inh 25%.
For Nc1cc2c(cc1Br)[nH]c(=O)c1ccccc12 the results were FMDV antiviral -24%, Vaccinia mCherry inconclusive, VACV Venus inh inconclusive, MARV entry inh inconclusive, HCMV inh -89* and LASV entry inh inconclusive.
Screening O=C(O)c1ccc(Cn2cc(/C=C\[N+](=O)[O-])c3ccccc32)o1 returned FMDV antiviral -12% and HCMV inh 26.
For Cc1cnccc1/C=C/c1ccc(N)cc1 the results were Vaccinia mCherry -13% and VACV Venus inh 13%.
Screening FC(F)(F)Oc1ccc(Nc2cc3[nH]c(-c4ccccc4)cc3cn2)cc1 returned HCMV inh -34.
For FC(F)(F)c1ccccc1Cc1c(-c2ccco2)nc2c3ccccc3ccn12 the results were HCMV inh 33.
O=c1[nH]c(=S)[nH]c(O)c1N=Nc1ccc2c(c1)OCO2 was read as FMDV antiviral 0%, Vaccinia mCherry -17%, VACV Venus inh 1%, MARV entry inh inconclusive, HCMV inh inconclusive and LASV entry inh inconclusive.
Screening COc1ccc(COc2cc(-c3cccc(OC)c3)nc3ccc(NC(=O)c4cccnc4)cc23)cc1 returned FMDV antiviral -27%, Vaccinia mCherry -2%, VACV Venus inh -29%, MARV entry inh -21%, HCMV inh 82 and LASV entry inh 15µM*.
For Cn1ncc2c(N3CCN(c4ccc(F)cc4)CC3)ncnc21 the results were FMDV antiviral inconclusive, Vaccinia mCherry -25%, VACV Venus inh -16%, HCMV inh inconclusive and LASV entry inh -20%[46.1 µM].
COc1cc(=O)n2c(c1C(=O)NCc1cccc(F)c1)CCN(Cc1cccnc1)CC2 was read as FMDV antiviral -3%, Vaccinia mCherry inactive and VACV Venus inh -3%.
For Cc1ccccc1Nc1oc(-c2ccccc2)nc1-c1cccc2ccccc12 the results were MARV entry inh 7%[14.2 µM].
COc1ccc(NC(=O)CC2C(=O)N(c3cccc(OC)c3)C(=O)N2CCC2=CCCCC2)cc1 (stereo not given) was read as FMDV antiviral -21%, Vaccinia mCherry -11%, VACV Venus inh -13%, MARV entry inh inconclusive, HCMV inh -9 and LASV entry inh 11µM*.
`Cc1cc(C)c(S(=O)(=O)NCC(c2ccc(N(C)C)cc2)N2CCc3ccccc32)c(C)c1` (stereo not given) gave FMDV antiviral 1%, Vaccinia mCherry -24%, VACV Venus inh -25%, HCMV inh 3 and LASV entry inh 12%[46.1 µM].
For COC(=O)[C@@H]1[C@H]2SC(C)(C)[C@H](C(=O)OC)N2C(=O)N1Cc1cc2ccccc2n1S(=O)(=O)c1ccccc1 the results were Vaccinia mCherry inactive and VACV Venus inh -18%.
`COC(=O)c1ccccc1NC(=O)C1=C(C)C(=O)OC12CCC(C)CC2` (stereo not given) gave FMDV antiviral -10%, Vaccinia mCherry -6%, VACV Venus inh -5%, MARV entry inh 5%[46.1 µM], HCMV inh -30 and LASV entry inh 1%[46.1 µM].
